An excerpt weighted towards active compounds, which were near 10% of everything screened.
CtBP-E1A blk = qHTS Assay for Inhibitors of the CtBP/E1A Interaction. CtBP / adenovirus E1A interaction (AlphaScreen). AlphaScreen GST-E1A/His-CtBP binding, 1536-well; stronger effect = lower value. activity change, % (test concentration not listed). 0.49% of 340,000 active; in the data active = activity change below about -65%; inconclusive = mostly about -30% to -63%
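Steps: dispense buffer (Tris pH 8.0, NaCl 300 mM, TCEP 1 mM, BSA, Tween 20); add 5X protein mix (GST-E1A, His-CtBP, 125 nM each); pin 23 nL compound; 2 h at 37 °C, dark; add 5X beads (50 ug/mL); 1 h; read.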
HP1b chromo inh = HTS for Inhibitors of HP1-beta Chromodomain Interactions with Methylated Histone Tails; 0.56% of 390,000 active; Chromobox protein homolog 1 (Homo sapiens), P83916; AID 540317, 2011; AlphaScreen HP1-beta / biotin-H3K9me3 peptide binding; Potency, µM (doses to about 114 µM), most hits filed as inhibitors; also: nearly all actives have a fitted effect of over 70% in size
Target sequence (P83916 whole entry, looked up): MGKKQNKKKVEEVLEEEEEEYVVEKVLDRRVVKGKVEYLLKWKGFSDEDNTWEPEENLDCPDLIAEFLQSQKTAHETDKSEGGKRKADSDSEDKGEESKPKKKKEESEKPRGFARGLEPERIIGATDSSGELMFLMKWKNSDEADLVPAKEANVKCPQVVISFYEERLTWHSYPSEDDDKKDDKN
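Compound inhibition of the preformed complex between 50 nM HP1-beta and 50 nM biotinylated H3K9me3 peptide was read by AlphaScreen. Buffer was PBS pH 7.4 with 0.01% Tween-20. Incubations ran 30 min at room temperature, with 10 ug/mL donor/acceptor beads.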
BAZ2B block = qHTS Assay for Inhibitors of BAZ2B | Potency, µM (series often up to 114 µM), actives largely listed as inhibitors | 4.4% of 360,000 active | Bromodomain adjacent to zinc finger domain protein 2B (Homo sapiens), Q9UIF8 | AID 504333, 2011 | AlphaScreen BAZ2B-H3K14Ac peptide displacement; also: nearly all actives have a fitted effect of over 60% in size
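Protein-peptide AlphaScreen: BAZ2B 50 nM, b-H3K14Ac 50 nM, 1x PBS pH 7.4 + 0.01% Tween-20. Preincubation 30 min RT; cpd 30 min RT (top 110 uM); beads 20 min RT, light-protected.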
G9a inh = qHTS Assay for Inhibitors of Histone Lysine Methyltransferase G9a; G9a H3K9 monomethylation, AlphaScreen, 2 h; Potency, µM (highest dose often 102 µM), hits mostly inhibitors; 8.8% of 350,000 active; AID 504332, 2011; also: nearly all actives have a fitted effect of over 75% in size
Target sequence (Q96KQ7 913-1193 limits assumed): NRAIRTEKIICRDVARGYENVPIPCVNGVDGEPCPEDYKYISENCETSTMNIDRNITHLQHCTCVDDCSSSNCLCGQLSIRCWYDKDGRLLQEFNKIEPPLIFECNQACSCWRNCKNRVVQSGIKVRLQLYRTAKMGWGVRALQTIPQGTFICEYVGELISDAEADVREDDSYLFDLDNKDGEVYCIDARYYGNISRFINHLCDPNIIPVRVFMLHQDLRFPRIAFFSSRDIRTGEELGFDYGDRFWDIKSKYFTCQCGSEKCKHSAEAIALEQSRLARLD
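Signal arises when biotinylated H3K9 peptide, once monomethylated, bridges streptavidin donor and antibody-captured acceptor beads. Enzyme at 20 nM was preincubated 15 min with test compounds; peptide 500 nM and SAM 20 uM then reacted for 2 h.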
JMJD2A Tudor = qHTS Assay for Inhibitors of JMJD2A-Tudor Domain; Lysine-specific demethylase 4A (Homo sapiens), O75164; Potency, µM (top dose mostly 114 µM), most hits filed as inhibitors; AlphaScreen JMJD2A-Tudor / H3K4me3 peptide binding; AID 504339, 2011; 4.4% of 390,000 active; also: nearly all actives have a fitted effect of over 50% in size
Six1-Eya2 blk = qHTS Assay for Inhibitors of the Six1/Eya2 Interaction; Homeobox protein SIX1 (Homo sapiens) + Protein phosphatase EYA2 (Homo sapiens), …; AlphaScreen GST-Six1/His-Eya2 binding, biochemical; stronger effect = lower value; activity change, % (no concentration beside the values); 0.56% of 360,000 active; AID 651725, 2012; in the data active = activity change below about -65%; inconclusive = mostly about -30% to -63%
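AlphaScreen luminescence read after one hour at 37 °C in darkness. Pin-transferred compounds met GST-Six1 and His-Eya2 protein (5X stock 250 nM/500 nM) plus glutathione donor and Ni-chelate acceptor beads (5X, 50 ug/mL).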
A number is an active result; 0 = inactive; ? = inconclusive; - = no result shown; [ ] = dose if it differs, or a comment. Unless noted, calls follow the shape of the dose curve; as a rule, active = well fitted inhibition curve with a large enough effect; inconclusive = small, poorly fitted or top-dose-only effect; inactive = no such curve, though single readings can be large or run the other way.

SMILES | CtBP-E1A blk | HP1b chromo inh | BAZ2B block | G9a inh | JMJD2A Tudor | Six1-Eya2 blk
Nc1cccc(-c2c[nH]c3ncc(-c4cccnc4)cc23)c1 | - | 0 | - | - | 17.8µM | 0
COc1ccc(N2C(=O)CSC2c2ccccc2[N+](=O)[O-])cc1 (centres undefined) | 0 | 0 | 0 | 50.1µM | 0 | 0
Cc1ccc(NC2=NCC(=O)N2CCc2ccccc2)cc1C | 0 | 0 | 0 | 0[12.7 µM] | 0 | 0
Cc1occc1C(=O)/C(C#N)=C/c1ccc(O)c(Br)c1 | 0 | 0 | 0 | 50µM | 0 | 0
CCOC(=O)C1(C)CCCN(C(=O)c2cc(C)oc2C)C1 (centres undefined) | 0 | - | - | - | - | 0
Cc1ccc(S(=O)(=O)NCCC(=O)N2CCC(Cc3ccccc3)CC2)cc1 | 0 | 0 | 0 | 0[0.501 µM] | 0 | 0
CC(C)C[C@@H](CN1CCCC1CN1C(=S)NC[C@@H]1Cc1ccccc1)N1C[C@H](Cc2ccccc2)N(CCc2ccccc2)C1=S (some centres undefined) | 0 | - | - | - | - | 0
O=C(NCc1ccc(Cl)cc1)c1ncn[nH]1 | 0 | 0 | 79.4µM | 0 | 0 | 0
Cc1ccc(CSc2nc3ccc(NC(=O)C(C)C)cc3s2)cc1 | - | 0 | 0 | 0 | 0 | -
O=C(c1cccc(Cl)c1)N1CCN(Cc2ccc3c(c2)OCO3)CC1 | 0 | 0 | 0 | - | 0 | 0
O=C(c1ccccc1F)N(Cc1ccc2c(c1)OCO2)Cc1cc2cc3c(cc2n2nnnc12)OCO3 | 0 | 0 | 0 | 0 | 0 | 0
CN(C(=O)c1cccc(NC(=O)Cc2ccc(NC(=O)C3CCCN(C(=O)C4CCCC4)C3)cc2)c1)C1CC1 (centres undefined) | 0 | 0 | - | - | 0 | 0
C#CC[N+]1(CC#Cc2ccccc2)CCCC1 | 0 | 0 | 0 | 0[0.501 µM] | 0 | 0
CCOC(=O)c1c(NC(=O)c2cc(-c3cccc(Cl)c3)on2)sc(C)c1C | - | 0 | 0 | 13µM | 0 | -
COc1cccc(/C=N\NC(=O)C2C(=O)NCC2c2ccccc2)c1O (centres undefined) | -89.8 | 0 | 0 | 0 | 0 | -86.5
CCc1ccc(OCC(=O)N/N=C\c2ccco2)c([N+](=O)[O-])c1 | 0 | ? | 45µM | 0 | ? | 0
COc1ccc(Nc2ncc(C(=O)Nc3cccc(OC)c3)c3ccccc23)cc1 | - | 0 | 0 | 0 | 0 | -
CCOCCCNC(=O)C1CCN(c2cc(C)nc3c(-c4ccc(Cl)cc4)c(C)nn23)CC1 | - | 0 | 0 | 0 | 0 | -
O=C(CSc1nn(-c2ccccc2)c(=S)s1)Nn1cnnc1 | 0 | 0 | 0 | 0 | 0 | 0
CC(C)CSC1=NSC2=NC(=O)/C(=C\c3cccs3)C(=N)N12 | 0 | 0 | ? | 45µM | ? | 0
O=C(CSc1nnc(-c2ccncc2)o1)Nc1cc(Cl)ccc1C(=O)O | 0 | 0 | - | - | 0 | 0
Cc1ccc2c(c1)c(=O)c(S(=O)(=O)c1ccc(C)c(C)c1)cn2CC(=O)Nc1ccccc1 | - | 0 | 0 | 0 | 0 | -
COc1ccc(-n2c(-c3ccc(Cl)cc3Cl)n[nH]c2=S)c(OC)c1 | 0 | 0 | 0 | - | 13µM | 0
COc1ccc(S(=O)(=O)N2CCN(Cc3cc(OC)c(OC)c(OC)c3)CC2)cc1 | 0 | ? | ? | - | 3.2µM | 0
CC(=O)Nc1ccc(S(=O)(=O)Nc2ccc3[nH]c(=O)[nH]c3c2)cc1 | 0 | 0 | 0 | 0 | 0 | 0
SMILES | CtBP-E1A blk | HP1b chromo inh | BAZ2B block | G9a inh | JMJD2A Tudor | Six1-Eya2 blk
Cc1cccc(C(=Cc2ccc([N+](=O)[O-])cc2)C(=O)O)c1 | 0 | - | - | - | - | 0
N#CC1=C(N)C(C#N)(C#N)C(c2ccncc2)C2CN(C(=O)OCc3ccccc3)CC=C12 (centres undefined) | 0 | 0 | 0 | 15.8µM | 0 | 0
Cc1nc2ccccc2c(=O)n1-c1ccc(NC(=O)c2ccccc2[N+](=O)[O-])cc1 | - | 0 | 0 | 0 | 0 | -
CN(CCOc1ccccc1)CC(O)COc1ccccc1 (centres undefined) | 0 | 0 | 0 | ? | 0 | 0
Oc1cc(O)cc(/C=C/c2ccc(O)c(O)c2)c1 | 0 | 15.8µM | ? | 0.67µM | 44.7µM | ?
Nc1ccc(-c2ccc3ccccc3n2)cc1 | - | - | - | 19µM | - | -
CC(=O)N1CCN(c2csc3ccc(Cl)cc3c2=O)CC1 | - | 0 | 0 | 0 | 0 | -
Cc1c(OC(=O)c2ccc([N+](=O)[O-])cc2)c2c(c[n+]1C)COC(C)(C)OC2 | 0 | 0 | ? | - | 50µM | 0
Clc1cc(NCc2cccs2)ccc1N1CCOCC1 | 0 | 0 | 50.1µM | 11.2µM | ? | 0
Cc1cc(C)c(S(=O)(=O)N(C)CC(=O)NCCCn2ccnc2)c(C)c1 | 0 | 0 | 0 | 0 | 0 | 0
O=C(O)c1cccc(N2CCCC2=O)c1 | 0 | 0 | 0 | 50µM | 0 | 0
O=S(=O)(O)c1ccc(O)c2cc(Nc3ccccc3)ccc12 | 0 | 2µM | - | - | 2.8µM | -73
Cc1ccccc1NS(=O)(=O)c1ccc(OCC(=O)NCc2ccco2)cc1 | 0 | 0 | 0 | 0 | 0 | 0
CCCc1cc2c(-c3ccccc3)cc(=O)oc2cc1OCc1ccc(C(=O)O)o1 | - | ? | ? | 44.7µM | 0[11.4 µM] | 0
CC(C)(C)c1ccc(C(=O)NNC(=S)NC(=O)c2cccnc2)cc1 | 0 | 0 | 0 | 10µM | 0 | 0
Cc1ccccc1NC(=O)/C(=C/c1ccco1)c1ccccc1 | 0 | 0 | ? | 31.6µM | 0 | 0
O=C(Nc1ccc(Nc2ccccc2)cc1)c1c(F)c(F)c(F)c(F)c1F | 0 | 0 | 0 | - | 0 | 0
C(=N\Nc1nc2ccccc2[nH]1)/c1cccc2nccnc12 | 0 | 0 | 0 | 0 | ? | 0
COc1ccc(-c2nc3cnc(N4CCOCC4)nc3n(C3CC3)c2=O)cc1 | - | - | - | 0[0.501 µM] | - | -
CCN(CC)C(=O)CSC1=N/C(=C/c2ccco2)C(=O)N1c1ccc(OC)c(Cl)c1 | 0 | 0 | ? | 25.1µM | 0 | 0
COc1ccccc1C(=O)NCCN=C1NS(=O)(=O)c2ccccc21 | 0 | 0 | 0 | 0 | 0 | 0
COc1ccc(/C=N/NC(N)=S)cc1OC(=O)c1cccc2ccccc12 | 0 | 0 | ? | 0 | 0 | 0
COc1cccc(OC)c1C(=O)N1CCN(Cc2ccc3c(c2)OCO3)CC1 | 0 | 44.7µM | 50.1µM | 14.1µM | 5.01µM | 0
N#CC1=C2SCN(Cc3ccccc3)CN2C(=O)CC1c1ccccc1F (centres undefined) | 0 | ? | 0 | 1.8µM | 79µM | 0
CC1Cc2cc(/C(O)=C3/C(=O)C(=O)N(CCCn4ccnc4)C3c3cccnc3)ccc2O1 (centres undefined) | 0 | 0 | ? | 50.1µM | 14.1µM | 0
COc1ccccc1C(=O)Nc1ccnn1C1CCN(C2CCCCC2)CC1 | 0 | - | - | - | - | 0
Cc1ccccc1CN1C(=O)[C@H]2Cc3c([nH]c4ccccc34)C(C)(C)N2C1=O | - | 0 | - | - | 0 | -
COc1cccc(/C=N/NC(=O)C(=O)NCc2cccnc2)c1O | -92 | 0 | 20µM | 0 | ? | -89
